Measured values: PubChem BioAssay (NCATS)
Where “and” joins values, the source holds several entries; their conditions need not be identical. Equal entries are not always repeated. Values without a mark were called inactive. Records with an inconclusive call do not appear. A call without a number means that no potency is given here. Calls of active or inactive are those of the source. Unless noted, calls follow the shape of the dose curve; as a rule, active = well fitted curve in the direction sought with a large enough effect; inconclusive = small, poorly fitted or top-dose-only effect, or another doubt; inactive = no such curve, though single readings can be large; an effect the other way counts as inactive or inconclusive.

Tested on: not listed separately
Assay: qHTS assay for small molecule agonists of the antioxidant response element (ARE) signaling pathway measured by Nrf2-dependant transcriptional activity (AID 720636; active = well fitted curve in the direction sought with a large enough effect in the repeat runs; an effect the other way counts as inactive or inconclusive; also: potency is read from the fitted curve at half-maximal effect)
Settings: ARE-luc HepG2, Nrf2 luciferase reporter, 16 h; series mostly up to 92.4 µM
In short: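 Attachment 6 hr at 37 C, then compound versus DMSO vehicle for 16 hr in ARE-luc HepG2 cells (1% dialyzed FBS); luminescence recorded 30 min after ONE-Glo addition at room temperature.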
In the case of `O=C(O)[C@H](O)[C@@H](O)[C@H](O)[C@H](O)CO`, the Potency is reported as “inactive”. For `COc1cc(/C=C/C(=O)CC(=O)/C=C/c2ccc(O)c(OC)c2)ccc1O`, the Potency was 21.1 µM (active). In the case of `c1ccc2sc(SSc3nc4ccccc4s3)nc2c1`, the Potency is reported as “inactive”. With `CN1[C@@H]2CC[C@H]1CC(OC(=O)C(CO)c1ccccc1)C2` (some centres not stated) the Potency was “inactive”. For `CCCCCCCCCCCCCCCC(=O)OC(C)C`, the Potency was “inactive”. With `Nc1cc(-c2ccncc2)c[nH]c1=O` the Potency was “inactive”.

Tested on: not listed separately
Assay: qHTS assay for small molecule agonists of the antioxidant response element (ARE) signaling pathway measured by Nrf2-dependant transcriptional activity - cell viability counter screen (AID 720653; active = well fitted curve in the direction sought with a large enough effect in the repeat runs; an effect the other way counts as inactive or inconclusive)
Settings: ARE-bla HepG2 viability, CellTiter-Glo ATP luminescence, 16 h; max response: hits give low values
In short: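 ARE-bla HepG2 cells (2,000/well) rested 5 hrs at 37C/5% CO2, then exposed to compounds in DMSO for 16 hrs. Viability was read in the same wells as intracellular ATP by luminescence, 30 min at room temperature after reagent addition.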
With `COc1cc(CNC(=O)CCCC/C=C/C(C)C)ccc1O` the max response was -7.9% and -5.74%. Work on `O=C(O)[C@H](O)[C@@H](O)[C@H](O)[C@H](O)CO` yielded a max response of 21%. Work on `COc1cc(/C=C/C(=O)CC(=O)/C=C/c2ccc(O)c(OC)c2)ccc1O` yielded a max response of -2.44%. In the case of `c1ccc2sc(SSc3nc4ccccc4s3)nc2c1`, the max response is reported as -3.31% and 10.5%. Compound `CN1[C@@H]2CC[C@H]1CC(OC(=O)C(CO)c1ccccc1)C2` (some centres not stated) has a max response of -6.68%. Work on `CCCCCCCCCCCCCCCC(=O)OC(C)C` yielded a max response of -10.7%. `Nc1cc(-c2ccncc2)c[nH]c1=O` gave a max response of -1.18%.

Molecular target: T1, Hexokinase-4 (Homo sapiens) + Glucokinase regulatory protein (Homo sapiens) (UniProt P35557+Q14397)
T1 sequence (P35557 whole entry, looked up): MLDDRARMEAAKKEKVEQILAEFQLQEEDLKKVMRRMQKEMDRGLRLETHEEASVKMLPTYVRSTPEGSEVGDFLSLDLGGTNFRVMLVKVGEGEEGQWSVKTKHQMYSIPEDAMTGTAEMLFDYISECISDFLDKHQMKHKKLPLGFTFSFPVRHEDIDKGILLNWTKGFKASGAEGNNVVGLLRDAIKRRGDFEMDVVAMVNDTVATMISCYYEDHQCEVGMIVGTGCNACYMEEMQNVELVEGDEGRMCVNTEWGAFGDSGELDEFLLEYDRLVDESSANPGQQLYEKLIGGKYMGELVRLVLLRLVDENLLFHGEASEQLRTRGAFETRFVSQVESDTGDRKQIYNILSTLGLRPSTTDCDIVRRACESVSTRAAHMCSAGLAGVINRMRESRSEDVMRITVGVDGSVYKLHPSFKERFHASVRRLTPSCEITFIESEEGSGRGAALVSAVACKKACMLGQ
T1 sequence (Q14397 whole entry, looked up): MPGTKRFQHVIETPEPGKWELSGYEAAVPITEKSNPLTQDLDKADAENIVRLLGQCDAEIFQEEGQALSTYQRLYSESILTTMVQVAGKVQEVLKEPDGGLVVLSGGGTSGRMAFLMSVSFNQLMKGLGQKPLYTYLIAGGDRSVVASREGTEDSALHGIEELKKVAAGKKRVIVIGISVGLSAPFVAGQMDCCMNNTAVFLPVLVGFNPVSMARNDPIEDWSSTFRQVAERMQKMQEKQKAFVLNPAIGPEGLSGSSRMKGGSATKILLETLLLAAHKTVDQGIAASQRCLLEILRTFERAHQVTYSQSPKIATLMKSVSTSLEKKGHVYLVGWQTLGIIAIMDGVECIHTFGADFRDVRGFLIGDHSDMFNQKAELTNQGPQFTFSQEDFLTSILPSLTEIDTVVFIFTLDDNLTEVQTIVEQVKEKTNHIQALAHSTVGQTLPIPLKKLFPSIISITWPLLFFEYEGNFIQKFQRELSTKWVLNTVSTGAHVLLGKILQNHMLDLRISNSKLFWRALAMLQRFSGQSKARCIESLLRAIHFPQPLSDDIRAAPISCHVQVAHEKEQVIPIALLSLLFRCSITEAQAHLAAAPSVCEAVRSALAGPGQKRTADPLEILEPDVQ
Assay: qHTS assay for inhibitors of recombinant human GCK-GKRP interaction: Diaphorase-coupled assay (AID 743205)
Settings: G6PDH/diaphorase resorufin fluorescence; series mostly up to 57.5 µM
In short: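 Inhibitors of the GCK–GKRP complex relieve GKRP suppression of GCK, detected through a G6PDH–diaphorase cascade reducing resazurin. Human GST-GCK and FLAG-GKRP are used at 10 nM with 5 mM glucose and 0.4 mM ATP.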
In the case of `Cc1ccc(S(=O)(=O)/C=C/C#N)cc1`, the outcome is reported as “inactive”. With `Nc1nc(Cl)nc2c1ncn2[C@@H]1O[C@H](COP(=O)(O)OP(=O)(O)OP(=O)(O)O)[C@@H](O)[C@H]1O` the outcome was “inactive”. In the case of `Nc1nc(SCc2ccc([N+](=O)[O-])cc2)c2ncn([C@@H]3O[C@H](CO)[C@@H](O)[C@H]3O)c2n1`, the outcome is reported as “inactive”. For `C[N+]1(C)C2CC(OC(=O)[C@H](CO)c3ccccc3)CC1C1OC12` (some centres not stated), the outcome was “inactive”. With `CCc1c(C(=O)NCCc2ccc(N3CCCCC3)cc2)[nH]c2ccc(Cl)cc12` the outcome was “inactive”. In the case of `CC[C@@H](C)[C@H]1O[C@]2(CC[C@H]1C)C[C@@H]1C[C@@H](CC=C(C)[C@@H](O[C@H]3C[C@H](OC)[C@@H](O[C@H]4C[C@H](OC)[C@@H](O)[C@H](C)O4)[C@H](C)O3)[C@@H](C)C=CC=C3CO[C@@H]4[C@H](O)C(C)=C[C@@H](C(=O)O1)[C@]34O)O2`, the outcome is reported as “inactive”. In the case of `O=C(O)CC1CC(c2ccccc2)=NO1` (configuration not stated), the outcome is reported as “inactive”.

Molecular target: T1, Hexokinase-4 (Homo sapiens) + Glucokinase regulatory protein (Homo sapiens)
Assay: qHTS assay for inhibitors of recombinant human GCK-GKRP interaction: ADP-Glo assay (AID 743206)
Settings: ADP-Glo luminescence, 60 min; series mostly up to 76.9 µM
In short: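 GST-GCK and FLAG-GKRP (15 nM each in the dispensed mix, with 2 uM S6P) react with 0.4 mM ATP and 5 mM glucose (final) in Hepes pH 7.6 for 60 min at room temperature. ADP is measured by ADP-Glo luminescence.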
In the case of `Cc1ccc(S(=O)(=O)/C=C/C#N)cc1`, the Potency is reported as “inactive”. With `Nc1nc(Cl)nc2c1ncn2[C@@H]1O[C@H](COP(=O)(O)OP(=O)(O)OP(=O)(O)O)[C@@H](O)[C@H]1O` the Potency was “inactive”. With `Nc1nc(SCc2ccc([N+](=O)[O-])cc2)c2ncn([C@@H]3O[C@H](CO)[C@@H](O)[C@H]3O)c2n1` the Potency was “inactive”. In the case of `C[N+]1(C)C2CC(OC(=O)[C@H](CO)c3ccccc3)CC1C1OC12` (some centres not stated), the Potency is reported as “inactive”. In the case of `CCc1c(C(=O)NCCc2ccc(N3CCCCC3)cc2)[nH]c2ccc(Cl)cc12`, the Potency is reported as “inactive”. With `CC[C@@H](C)[C@H]1O[C@]2(CC[C@H]1C)C[C@@H]1C[C@@H](CC=C(C)[C@@H](O[C@H]3C[C@H](OC)[C@@H](O[C@H]4C[C@H](OC)[C@@H](O)[C@H](C)O4)[C@H](C)O3)[C@@H](C)C=CC=C3CO[C@@H]4[C@H](O)C(C)=C[C@@H](C(=O)O1)[C@]34O)O2` the Potency was “inactive”. For `O=C(O)CC1CC(c2ccccc2)=NO1` (configuration not stated), the Potency was “inactive”.
